This is part of a sample that, as a whole, favours compounds with a hit. Of some 83,000 tested, about 20% had one in any assay.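 Testing used 96-well plates and a 48-hour single-concentration exposure. Example: -40 means 40% of the starting cells died.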 Values without a mark were called inactive. Activity calls are given as the source filed them. The calls were made as follows: active = growth percent below 10; inactive = the rest.

For this test, the system named is BT-549 breast. Briefly: NCI-60 one-dose screen, 48 h (100 = growth as untreated, 0 = no growth, -100 = all killed). As to conditions: 10 µM unless noted.
With `COc1c(B(O)O)cc(F)cc1-c1nc2c(F)cc3[nH]ncc3c2c2c1CCCC2`, the growth was -62.2% (active).

Consider `CC1=C(C(=O)Nc2ccccc2)C(c2cccc(Cl)c2Cl)n2c(nc3ccccc32)N1` (stereo not drawn), for which the growth was 71%.

In the case of `COc1ccccc1NC(=O)c1ccc(NC(=O)CCl)s1`, the growth is -57.7% (active).

Regarding `O=C(CSc1nc2sc3c(c2c(=O)n1-c1ccc(Cl)cc1)CCCC3)NNC(=O)c1ccc(Br)cc1`, the growth was 74.5%.

For `O=C1CCC(N2C(=O)c3cccc(NCCOCCOCCOCCC(=O)NCCCC(=O)NC(c4ccc5c(c4)OCO5)c4cc(Cl)c5cccnc5c4O)c3C2=O)C(=O)C1` (stereo not drawn), the growth is 11.3%.

For the compound `NCCCCn1c(SCCc2c[nH]c3ccccc23)nnc1-c1ccc2ccccc2n1`, the growth was 54.5%.

In the case of `CCCSc1nnc(-c2sc3nc4ccccc4n3c2C)o1`, the growth is 157%.

Turning to `Cc1ccc2c(c1)/C(=C/C(=O)c1cc3ccccc3oc1=O)C(=O)N2`, the growth was 68.8%.

In the case of `Cn1cc(-c2cc(N)n3nc(-c4c[nH]c5ccccc45)cc3n2)c2cc(F)ccc21`, the growth was 98.3%.

Take `COc1ccccc1/C=C/c1cccc(NC(=S)NCCCCN(C)C)c1`: the growth is -60.7% (active).

In the case of `O=C1NC(=S)/C(=C/c2cn(-c3ccccc3)nc2-c2ccccc2)S1`, the growth was -9.85% (active).

As for `Cc1cc(C)c2[nH]c(=O)c(C(c3nnnn3Cc3ccc4c(c3)OCO4)N3CCN(C)CC3)cc2c1` (stereo not drawn), the growth was 106%.

`C[C@@H]1[C@H]2C[C@@H](C[C@H]1NCc1nc3ccccc3n1C1CCCCCC1)C2(C)C`: the growth was 72.8%.

Source of the values: PubChem BioAssay (NCI).
